In PubChem BioAssay (NCATS) one finds Potency data, which are given here for 36 molecules.

Each structure is given as a SMILES string. Results filed as inconclusive are left out. Where a call stands in place of a potency, no number is given. Calls of active or inactive are those of the source. Calls follow the shape of the dose curve; as a rule, active = well fitted cell-killing curve with a large enough effect; inconclusive = small, poorly fitted or top-dose-only effect; inactive = no such curve, though single readings can be large or run the other way.

A short description of the assay: qHTS of pediatric cancer cell lines to identify multiple opportunities for drug repurposing: Primary screen for Rh41 cells (AID 1347108).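 Also: luminescence drop marks cytotoxic hits; nearly all actives have a fitted effect of over 70% in size.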 The settings on record: Rh41 rhabdomyosarcoma viability, CellTiter-Glo luminescence, 48 h; series mostly up to 46 µM. The essentials:
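ATP-based luminescence (CellTiter-Glo) quantifies viability after a 48-hour exposure. Compounds are dosed across 8 or 11 final concentrations; DMSO and 2.3 µM bortezomib serve as controls.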
(qHTS replaces the single test concentration by a dilution series.)
Take `CC(C)(N)Cc1ccccc1Cl`: the Potency entry was “inactive”.

With `C=C(C)[C@H]1CN[C@H](C(=O)O)[C@H]1CC(=O)O`, the Potency result is “inactive”.

In the case of `CNCC(=O)c1ccc(O)c(O)c1`, the Potency entry is “inactive”.

Take `COP(=S)(OC)Oc1ccc(S(=O)(=O)N(C)C)cc1`: the Potency entry was “inactive”.

Consider `C[C@]12CC[C@@H]3c4ccc(OC(=O)N(CCCl)CCCl)cc4CC[C@H]3[C@@H]1CC[C@@H]2O`, for which the Potency result is “inactive”.

For the molecule `NC(=O)c1cc([N+](=O)[O-])cc([N+](=O)[O-])c1`, the Potency entry was “inactive”.

For `O=c1[nH]oc2c1CCNC2`, the Potency entry is “inactive”.

For the molecule `O=C1OC(c2ccc(O)c(S(=O)(=O)O)c2)(c2ccc(O)c(S(=O)(=O)O)c2)c2c(Br)c(Br)c(Br)c(Br)c21`, the Potency result was “inactive”.

Take `Clc1ccc(C(c2ccc(Cl)cc2)C(Cl)(Cl)Cl)cc1`: the Potency result was “inactive”.

With `CC(C)=CC1C(C(=O)OCN2C(=O)C3=C(CCCC3)C2=O)C1(C)C` (stereo unspecified), the Potency result is “inactive”.

In the case of `CC1(C)C(C=C(Cl)Cl)C1C(=O)OC(C#N)c1cccc(Oc2ccccc2)c1` (stereo unspecified), the Potency result is “inactive”.

`COP(=S)(OC)Oc1cc(Cl)c(Cl)cc1Cl`: the Potency result was “inactive”.

Turning to `NNc1ccccc1`, the Potency entry is “inactive”.

On to `O=C(CCCN1CCC2(CC1)C(=O)NCN2c1ccccc1)c1ccc(F)cc1`, for which the Potency result is “inactive”.

As to `c1ccc2c(c1)sc1ccccc12`, the Potency result was “inactive”.

In the case of `CC(C)(C)NCC(O)c1ccccc1Cl` (stereo unspecified), the Potency entry is “inactive”.

As for `CCC(C)(C)c1ccc(O)cc1`, the Potency entry is “inactive”.

As to `C[C@@H](N)[C@@H](O)c1ccccc1`, the Potency result is “inactive”.

Turning to `C#C[C@]1(O)CC[C@H]2[C@@H]3CCC4=CC(=O)CC[C@]4(C)[C@H]3CC[C@@]21C`, the Potency result is “inactive”.

For the molecule `CNC(C)(C)Cc1ccccc1`, the Potency result is “inactive”.

As to `CN1C(=O)CCS(=O)(=O)C1c1ccc(Cl)cc1` (stereo unspecified), the Potency result is “inactive”.

For the molecule `O=c1oc2ccccc2c(O)c1Cc1c(O)c2ccccc2oc1=O`, the Potency result is “inactive”.

Turning to `Clc1cccc(SC2CCNCC2)n1`, the Potency result was “inactive”.

For the molecule `Nc1ccccc1`, the Potency result is “inactive”.

Consider `CC(C)(C)NCC(O)c1cc(Cl)c(N)c(C(F)(F)F)c1` (stereo unspecified), for which the Potency result is “inactive”.

With `O=c1[nH]c2ccccc2n1C1CCNCC1`, the Potency entry was “inactive”.

For `Nc1ccccc1C(=O)O`, the Potency entry is “inactive”.

As to `COc1c2c(cc3c1OCO3)CCN(C)C2`, the Potency entry was “inactive”.

As for `CC(C)c1cccc(C(C)C)c1O`, the Potency result was “inactive”.

`CCC1(c2ccc(N)cc2)CCC(=O)NC1=O` (stereo unspecified): the Potency entry was “inactive”.

Turning to `CC(C)c1c(CN(C)C(C)Cc2ccccc2)n(C)n(-c2ccccc2)c1=O` (stereo unspecified), the Potency entry was “inactive”.

For `COC(=O)C(Cl)C(=O)OC`, the Potency result was “inactive”.

Take `CC[N+]1(CC)CCC(OC(=O)C(O)(c2ccccc2)c2ccccc2)C1` (stereo unspecified): the Potency entry was “inactive”.

As for `CCC1(CC)C(=O)C=CNC1=O`, the Potency result was “inactive”.

`CC(C(=O)c1ccccc1)N(C)C` (stereo unspecified): the Potency result is “inactive”.

For `COc1cccc([C@@]2(O)CCCC[C@@H]2CN(C)C)c1`, the Potency result is “inactive”.
